Experimental data published in PubChem BioAssay AID493035 (The Scripps Research Institute Molecular Screening Center, 2011).
The campaign covered roughly 2,000 compounds. About 45 (2%) were called active.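 Rule for the calls: active = inhibition above the mean of all tested compounds plus 3 SD (cut at about 49% in these data); inactive = the rest.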 For the sample, actives were picked, then their nearest neighbours and some compounds at random.

Target: Perilipin-5 (Homo sapiens) + 1-acylglycerol-3-phosphate O-acyltransferase ABHD5 (Homo sapiens) (UniProt Q00G26+Q8WTS1)
Sequence (Q00G26 whole entry, looked up): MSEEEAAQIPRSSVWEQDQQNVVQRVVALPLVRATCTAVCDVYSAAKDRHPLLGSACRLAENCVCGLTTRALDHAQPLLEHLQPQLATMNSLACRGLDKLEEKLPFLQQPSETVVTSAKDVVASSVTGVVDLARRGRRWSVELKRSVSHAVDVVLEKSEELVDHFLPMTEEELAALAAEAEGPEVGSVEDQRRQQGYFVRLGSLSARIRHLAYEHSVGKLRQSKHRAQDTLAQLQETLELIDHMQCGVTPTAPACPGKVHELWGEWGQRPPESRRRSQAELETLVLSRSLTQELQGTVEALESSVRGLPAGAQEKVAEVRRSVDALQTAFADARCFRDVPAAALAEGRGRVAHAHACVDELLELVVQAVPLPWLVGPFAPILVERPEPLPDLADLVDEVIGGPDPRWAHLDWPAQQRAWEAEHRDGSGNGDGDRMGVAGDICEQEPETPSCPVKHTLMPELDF
Sequence (Q8WTS1 whole entry, looked up): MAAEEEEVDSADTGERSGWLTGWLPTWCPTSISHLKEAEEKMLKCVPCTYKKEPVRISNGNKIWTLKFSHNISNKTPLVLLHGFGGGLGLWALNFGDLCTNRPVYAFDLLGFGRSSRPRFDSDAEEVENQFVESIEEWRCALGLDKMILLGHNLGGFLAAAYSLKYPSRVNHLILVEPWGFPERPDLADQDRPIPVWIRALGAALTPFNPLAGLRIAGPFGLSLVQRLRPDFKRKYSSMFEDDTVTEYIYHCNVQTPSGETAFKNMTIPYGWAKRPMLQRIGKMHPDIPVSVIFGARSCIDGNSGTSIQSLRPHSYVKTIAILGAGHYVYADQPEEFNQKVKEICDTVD
Assay: ABHD5-PLIN5 interaction inhibitors, pilot screen, cell lysate, split luciferase complementation, luminescence, NIH validation set (AID 493035);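 note: 0% = DMSO only wells while the 100% control is not stated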
Conditions: split G. princeps luciferase complementation, lysates, 4 h, at 7.9 µM, hits give high values

| Compound | inhibition |
| --- | --- |
| C[C@]12CC[C@@H](O)C[C@@H]1CC[C@@H]1[C@@H]2CC[C@]2(C)[C@@H](O)CC[C@@H]12 | -3.26% (inactive) |
| CCN(CC)CCOC(=O)C(O)(c1ccccc1)c1ccccc1 | 0.42% (inactive) |
| CCOC(=O)C(C)Oc1cc(C)cc2oc(=O)c3c(c12)CCCC3 (stereo not given) | 6.91% (inactive) |
| COc1cc(/C=C2\C(=O)NC(=O)N(c3ccccc3)C2=O)c([N+](=O)[O-])cc1OC | 63.5% (active) |
| C[N+](C)(C)Cc1ccccc1 | -2.04% (inactive) |
| COc1ccccc1CN1CCCCC1c1cccnc1 (stereo not given) | -4.35% (inactive) |
| C[C@H]1CCC/C=C/C2C[C@H](O)CC2[C@H](O)/C=C/C(=O)O1 (stereo not given in full) | -14.2% (inactive) |
| CC12CN3CC(c4ccccc4)(CN(C1)C31CCCCC1)C2=O | -2.32% (inactive) |
| CCOC(=O)c1cc2c(cn1)[nH]c1ccccc12 | -11.3% (inactive) |
| CC12CN3CC(C)(CN(C1)C31CCOCC1)C2=O | -15.3% (inactive) |
| CC[C@@H](CO)NC(=O)[C@@H]1C=C2c3cccc4c3c(cn4C)C[C@H]2N(C)C1 | 1.19% (inactive) |
| CC[C@]12C=CCN3CCC4(c5cc(Br)c(OC)cc5N(C)C4[C@@](O)(C(=O)OC)[C@@H]1OC(C)=O)C32 (stereo not given in full) | -5.38% (inactive) |
| Cc1ccsc1C(=O)C1CCCN(Cc2cc3ccccc3o2)C1 (stereo not given) | -2.51% (inactive) |
| Cc1nc2ccccc2c(=O)n1-c1ccc(C(=O)O)cc1 | 7.89% (inactive) |
| CCN1CC2(COC(=O)c3ccccc3N)CCC(OC)C34C5CC6C(OC)CC(O)(C5C6OC)C(O)(C(OC)C23)C14 (stereo not given) | 0.04% (inactive) |
| Cc1ccc(/C=C2/C(=O)NC(=O)N(C)C2=O)cc1 | 7.85% (inactive) |
| CCOc1ccc(N2C(=O)NC(=O)/C(=C\c3cc(OC)c(OC)cc3[N+](=O)[O-])C2=O)cc1 | 66.2% (active) |
| CC12CCC3C(CC=C4CC(O)CCC43C)C1C/C(=C\c1cccc(F)c1)C2=O (stereo not given) | -0.83% (inactive) |

| Compound | inhibition |
| --- | --- |
| C[C@H]1CCCC(=O)CCCCCc2cc(O)cc(O)c2C(=O)O1 | 6.49% (inactive) |
| COc1ccc2c(c1)CC1(CN2C)C(=O)NC(=O)N(CCc2ccccc2)C1=O (stereo not given) | 3.64% (inactive) |
| C[N+]1(C)C2CCC1CC(OC(=O)C(CO)c1ccccc1)C2 (stereo not given) | -3.97% (inactive) |
| Clc1ccc(COC(Cn2ccnc2)c2ccc(Cl)cc2Cl)c(Cl)c1 (stereo not given) | 4.9% (inactive) |
| Cc1ccc(-n2c(C)cc(/C=C3/C(=O)NC(=O)N(C)C3=O)c2C)cc1 | 33.2% (inactive) |
| Cc1cc2c(C(C)C)c(O)c(O)c(C=O)c2c(O)c1-c1c(C)cc2c(C(C)C)c(O)c(O)c(C=O)c2c1O | 50.7% (active) |
| COc1ccc(-c2nc3ccccc3c(=O)o2)cc1 | -1.16% (inactive) |
| O=C1C(=O)c2ccccc2-c2ccccc21 | 69.8% (active) |
| COc1ccc(OC)c([C@@H](O)[C@H](C)NC(C)(C)C)c1 | 2.3% (inactive) |
| C[C@]12CC[C@@H](O)C[C@@H]1CC[C@@H]1[C@@H]2CC[C@]2(C)C(=O)CC[C@@H]12 | -8.46% (inactive) |
| S=C1NCCN1 | -0.74% (inactive) |
| O=C1C=Cc2ccccc2C1=O | 59.1% (active) |
| COP(=S)(OC)SCN1C(=O)c2ccccc2C1=O | 93.3% (active) |
| NCC1(c2ccc3c(c2)OCCO3)CCCC1 | -7.35% (inactive) |
| CC(Cc1ccccc1)NCC(=O)Nc1cc(N(C)C)nc2ccccc12 (stereo not given) | 2.7% (inactive) |
| O=c1c2ccccc2[se]n1-c1ccccc1 | 95.1% (active) |
| O=c1c2ccccc2nc(/C=C/c2ccc3c(c2)OCO3)n1-c1ccccc1 | 2.37% (inactive) |
